Reference: PubChem BioAssay (NCATS)
Values without a mark were called inactive. Records with an inconclusive call do not appear. The source made the active and inactive calls.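 Rule for the calls, unless noted: active = compounds whose dose series gives a full or clear partial fitted curve of increased nuclear translocation; inconclusive = weak partial curve or effect only at the top dose; inactive = no dose-dependent translocation response.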

Tests used:
[1] = Stat Signaling Pathway (AID 446; active = well fitted curve in either direction with a large enough effect, not every such curve was filed as active;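 note: ME-180 cervical cancer cells given 40 pM IL-6 alongside compound; SIE-controlled beta-lactamase reporter measured as 460/530 nm FRET emission ratio; % is set by controls: 0 for no effect and ±100 for the full control effect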); details: ME-180 (cervical carcinoma) SIE beta-lactamase reporter, IL-6 stimulated, 5 h; at 17.2 µM (top of the series) unless noted
Method in brief: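 FRET read-out (405 nm excitation, 460/530 nm emission) of a beta-lactamase reporter under a STAT-inducible element in ME-180 cervical carcinoma cells. Cells with compound receive 40 pM IL-6 for 5 h. Values are normalised to AC90 stimulation and AC90 JAK-inhibitor controls.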

[2] = target: Glucocorticoid receptor (Homo sapiens) (UniProt P04150); experiment: GR-GFP Redistribution (AID 450); note: potency is the fitted concentration of half-maximal effect
[3] = target: 3',5'-cyclic-AMP phosphodiesterase 4B (Homo sapiens) (UniProt Q07343); experiment: qHTS Assay for Inhibitors of PDE-IV (AID 607; active = well fitted activation curve with a large enough effect in the main read-out, with a control signal flat, not every such curve was filed as active; note: % of control where 0% means no effect)
Method in brief: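 Cell-based read-out of cAMP via a modified cyclic nucleotide-gated channel and membrane potential dye (535/590 nm) in HEK293 cells expressing PDE4 endogenously. Compounds tested up to 22.9 uM final; 100 uM RO 20-1724 reference.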

[4] = target: Cytochrome P450 3A4 (Homo sapiens) (UniProt P08684); experiment: qHTS Assay for Inhibitors and Substrates of Cytochrome P450 3A4 (AID 884; active = well fitted curve in the direction sought with a large enough effect; an effect the other way counts as inactive or inconclusive; note: % is set by controls: 0 for no effect and ±100 for the full control effect; nearly all actives have a fitted effect of over 50% in size)
Method in brief: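 Luminescent readout of luciferin produced by CYP3A4 (20 nM) dealkylation of Luciferin-PPXE, 25 uM (its KM). NADPH-driven reaction ran 60 min at RT after 10 min compound preincubation; data scaled to 57 uM ketoconazole as 100% inhibition.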

[5] = target: Pyruvate kinase (Leishmania mexicana) (UniProt Q27686); experiment: qHTS Validation Assay for Inhibitors of Leishmania Mexicana Pyruvate Kinase (AID 945; active = well fitted curve in the direction sought with a large enough effect; an effect the other way counts as inactive or inconclusive;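 note: 0% = DMSO only neutral control wells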)
Method in brief: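 Purified LmPYK (E451W mutant, 0.2 nM) was incubated 1 h at room temperature with 0.5 mM PEP and 0.1 mM ADP in 50 mM imidazole pH 7.2, 50 mM KCl, 7 mM MgCl2; ATP formed was read by PKLight luminescence, normalized to DMSO wells.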

[6] = target: Pyruvate kinase PKM (Homo sapiens) (UniProt P14618); experiment: qHTS Assay for Activators of Human Muscle Pyruvate Kinase (AID 954; active = well fitted curve in the direction sought with a large enough effect, not every such curve was filed as active;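 note: 0% = uninhibited enzyme and -100% = no enzyme or full thiadiazolimine inhibition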)
Method in brief: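 ATP production by PKM2 detected via luciferase luminescence after 1 h room-temperature reaction (0.1 nM enzyme, PEP at Km 0.5 mM, ADP 0.1 mM, pH 7.2 imidazole buffer). Inhibition scaled to no-enzyme control; activation referenced to 0.3 nM enzyme wells.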

[7] = target: Alpha-galactosidase A (Homo sapiens) (UniProt P06280); experiment: Counterscreen for Glucocerebrosidase Inhibitors: qHTS Assay for Human alpha-Galactosidase at pH 4.5 (AID 992; active = well fitted curve in the direction sought with a large enough effect; an effect the other way counts as inactive or inconclusive; note: 0% is about no effect)
Method in brief: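 Fluorogenic 1536-well qHTS at pH 4.5 (citrate, Tween-20): 2 nM enzyme, 80 uM 4-MU-alpha-galactoside, 20 min room temperature, NaOH/glycine stop. Titration 0.7 nM to 77 uM, data normalized to no-enzyme and full-activity controls, Hill-fitted AC50.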

[8] = target: alpha-glucosidase (Oryza sativa, rice) (UniProt Q653V4); experiment: Counterscreen for Glucocerebrosidase Inhibitors: qHTS Assay for Rice alpha-Glucosidase at pH 5.0 (AID 997; active = well fitted curve in the direction sought with a large enough effect; an effect the other way counts as inactive or inconclusive;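 note: 0% = full activity with enzyme and -100% = basal without enzyme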)
Method in brief: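 Endpoint fluorogenic assay at pH 5.0: compounds (0.7 nM to 77 uM) titrated against 4 nM rice enzyme and 400 uM 4-MU-alpha-glucoside for 20 min at room temperature; NaOH/glycine stop, read ex 365/em 440 nm, Hill-fitted AC50.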

Chain of Glucocorticoid receptor (Homo sapiens) (P04150 whole entry, looked up): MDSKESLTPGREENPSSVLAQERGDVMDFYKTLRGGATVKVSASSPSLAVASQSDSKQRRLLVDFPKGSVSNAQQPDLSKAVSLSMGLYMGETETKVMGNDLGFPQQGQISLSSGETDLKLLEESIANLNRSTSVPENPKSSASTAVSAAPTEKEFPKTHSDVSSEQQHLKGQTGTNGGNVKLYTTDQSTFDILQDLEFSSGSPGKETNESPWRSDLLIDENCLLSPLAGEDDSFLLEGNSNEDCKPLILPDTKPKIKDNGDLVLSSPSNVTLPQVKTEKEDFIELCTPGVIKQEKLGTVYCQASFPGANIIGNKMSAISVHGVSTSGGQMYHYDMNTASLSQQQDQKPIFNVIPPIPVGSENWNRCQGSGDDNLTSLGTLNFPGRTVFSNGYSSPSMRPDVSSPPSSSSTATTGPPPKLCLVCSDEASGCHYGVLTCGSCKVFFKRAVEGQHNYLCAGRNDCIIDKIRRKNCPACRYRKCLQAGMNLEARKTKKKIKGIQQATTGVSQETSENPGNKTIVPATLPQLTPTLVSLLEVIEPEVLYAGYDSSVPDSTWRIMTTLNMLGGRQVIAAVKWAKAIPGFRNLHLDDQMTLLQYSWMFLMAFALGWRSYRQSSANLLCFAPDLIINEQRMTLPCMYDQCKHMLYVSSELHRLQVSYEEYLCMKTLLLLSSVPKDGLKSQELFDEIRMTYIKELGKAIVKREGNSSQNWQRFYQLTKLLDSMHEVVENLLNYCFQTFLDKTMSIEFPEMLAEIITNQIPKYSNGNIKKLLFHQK
Chain of Pyruvate kinase (Leishmania mexicana) (Q27686 2-499 E452W): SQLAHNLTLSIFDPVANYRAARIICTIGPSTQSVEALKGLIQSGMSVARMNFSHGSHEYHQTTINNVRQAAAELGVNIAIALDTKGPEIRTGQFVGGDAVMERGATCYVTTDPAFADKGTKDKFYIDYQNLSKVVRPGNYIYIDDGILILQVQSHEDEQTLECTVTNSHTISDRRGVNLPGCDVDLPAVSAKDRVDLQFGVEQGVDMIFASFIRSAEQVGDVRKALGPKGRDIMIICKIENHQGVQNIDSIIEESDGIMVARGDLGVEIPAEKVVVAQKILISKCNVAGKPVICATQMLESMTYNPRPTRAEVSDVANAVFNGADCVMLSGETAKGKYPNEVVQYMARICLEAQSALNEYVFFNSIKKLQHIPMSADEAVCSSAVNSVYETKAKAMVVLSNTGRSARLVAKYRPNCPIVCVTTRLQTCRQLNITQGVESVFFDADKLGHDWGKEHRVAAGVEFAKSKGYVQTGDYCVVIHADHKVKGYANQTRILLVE
Chain of Alpha-galactosidase A (Homo sapiens) (P06280 whole entry, looked up): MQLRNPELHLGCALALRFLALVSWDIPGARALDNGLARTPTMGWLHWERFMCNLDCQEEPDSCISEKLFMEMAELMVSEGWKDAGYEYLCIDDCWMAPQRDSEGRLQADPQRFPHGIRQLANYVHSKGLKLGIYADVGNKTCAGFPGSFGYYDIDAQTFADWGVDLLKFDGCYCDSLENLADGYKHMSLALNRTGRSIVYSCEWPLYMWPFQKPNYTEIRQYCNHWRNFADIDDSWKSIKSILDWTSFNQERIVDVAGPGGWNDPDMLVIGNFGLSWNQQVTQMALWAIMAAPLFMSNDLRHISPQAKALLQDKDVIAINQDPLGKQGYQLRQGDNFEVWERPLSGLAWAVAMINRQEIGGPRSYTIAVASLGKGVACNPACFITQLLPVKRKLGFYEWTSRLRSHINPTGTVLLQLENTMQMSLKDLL
Chain of 3',5'-cyclic-AMP phosphodiesterase 4B (Homo sapiens) (Q07343 whole entry, looked up): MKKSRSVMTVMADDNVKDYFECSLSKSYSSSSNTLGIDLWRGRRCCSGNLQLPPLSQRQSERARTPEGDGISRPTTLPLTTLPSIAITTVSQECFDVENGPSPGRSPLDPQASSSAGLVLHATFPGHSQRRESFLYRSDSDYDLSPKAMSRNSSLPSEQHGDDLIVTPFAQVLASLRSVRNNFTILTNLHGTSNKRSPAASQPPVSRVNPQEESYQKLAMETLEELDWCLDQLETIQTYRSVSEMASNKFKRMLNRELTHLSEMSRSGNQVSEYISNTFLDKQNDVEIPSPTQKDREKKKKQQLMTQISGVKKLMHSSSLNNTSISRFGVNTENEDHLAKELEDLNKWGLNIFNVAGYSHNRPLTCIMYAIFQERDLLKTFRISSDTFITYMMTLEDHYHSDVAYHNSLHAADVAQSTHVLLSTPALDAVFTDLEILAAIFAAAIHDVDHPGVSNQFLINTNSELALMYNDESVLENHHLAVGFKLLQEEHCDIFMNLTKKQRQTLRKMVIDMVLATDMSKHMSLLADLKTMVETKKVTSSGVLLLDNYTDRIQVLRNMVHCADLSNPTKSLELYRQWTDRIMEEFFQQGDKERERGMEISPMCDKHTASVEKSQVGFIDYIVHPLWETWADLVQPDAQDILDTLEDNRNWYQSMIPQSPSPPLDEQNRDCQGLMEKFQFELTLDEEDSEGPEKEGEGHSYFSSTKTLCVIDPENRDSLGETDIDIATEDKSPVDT
Chain of Pyruvate kinase PKM (Homo sapiens) (P14618 whole entry, looked up): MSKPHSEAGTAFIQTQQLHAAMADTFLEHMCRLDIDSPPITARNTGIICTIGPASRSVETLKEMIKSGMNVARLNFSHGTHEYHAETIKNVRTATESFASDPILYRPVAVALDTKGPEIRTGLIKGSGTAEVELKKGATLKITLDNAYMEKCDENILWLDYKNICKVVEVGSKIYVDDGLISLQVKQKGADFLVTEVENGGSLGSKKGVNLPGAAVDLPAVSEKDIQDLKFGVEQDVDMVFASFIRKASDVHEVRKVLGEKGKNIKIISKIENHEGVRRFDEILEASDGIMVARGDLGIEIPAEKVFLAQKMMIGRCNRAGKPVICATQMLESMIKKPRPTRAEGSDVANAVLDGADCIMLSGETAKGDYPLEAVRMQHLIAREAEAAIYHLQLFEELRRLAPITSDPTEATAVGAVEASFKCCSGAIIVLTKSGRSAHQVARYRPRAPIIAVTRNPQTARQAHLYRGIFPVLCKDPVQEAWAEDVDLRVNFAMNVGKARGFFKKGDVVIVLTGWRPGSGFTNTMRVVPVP
Chain of Cytochrome P450 3A4 (Homo sapiens) (P08684 whole entry, looked up): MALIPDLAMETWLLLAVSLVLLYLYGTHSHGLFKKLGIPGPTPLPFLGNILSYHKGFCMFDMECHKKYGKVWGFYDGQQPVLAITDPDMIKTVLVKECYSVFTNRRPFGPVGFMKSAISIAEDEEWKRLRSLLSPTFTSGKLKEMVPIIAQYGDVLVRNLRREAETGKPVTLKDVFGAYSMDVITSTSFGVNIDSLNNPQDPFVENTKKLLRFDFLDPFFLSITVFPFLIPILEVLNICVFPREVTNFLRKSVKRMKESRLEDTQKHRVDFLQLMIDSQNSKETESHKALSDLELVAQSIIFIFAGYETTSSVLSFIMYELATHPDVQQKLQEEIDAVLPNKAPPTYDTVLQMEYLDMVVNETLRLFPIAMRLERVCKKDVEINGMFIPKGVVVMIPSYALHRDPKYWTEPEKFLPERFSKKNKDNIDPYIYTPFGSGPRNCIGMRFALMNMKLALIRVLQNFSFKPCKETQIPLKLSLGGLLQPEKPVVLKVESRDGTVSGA

CN(C)c1nc(OCCNC(=O)Nc2ccccc2)nc(N(C)C)n1
activity, negative = inhibition [1]: -7.19% | Potency [2]: > 20.6 µM

COc1ccc(C(=O)C(CN2CCCC2)c2ccccc2)cc1 (stereo not drawn)
activity, negative = inhibition [1]: -8.3% | Potency [2]: > 20.6 µM

Cc1cc(C)n(S(=O)(=O)/C=C/c2ccccc2)n1
activity, negative = inhibition [1]: -7.25% | Potency [2]: > 20.6 µM

Cc1ccccc1-n1c(=O)/c(=C\c2ccco2)s/c1=C(/C#N)C(=O)Nc1ccccc1
activity, negative = inhibition [1]: -25.9% | Potency [2]: > 20.6 µM

CC1(C)Cc2c(c(N3CCOCC3)nc3sc4c(NCc5ccco5)nnnc4c23)CS1
activity, negative = inhibition [1]: -26.9% | Potency [2]: > 20.6 µM

N#Cc1nc(COc2ccc(Br)cc2)oc1N1CCCC1
activity, negative = inhibition [1]: 3.52% | Potency [2]: > 20.6 µM

CC(C)Cc1nc(N2CCN(C(=O)c3ccco3)CC2)c(C#N)c2c1CCC2
activity, negative = inhibition [1]: -7.73% | Potency [2]: > 20.6 µM

CCCOC(=O)CSC1=C(C#N)C(c2ccccc2OCC)C(C#N)C(=O)N1 (stereo not drawn)
activity, negative = inhibition [1]: -11.2% | Potency [2]: > 20.6 µM

N#C/C(=N\O)c1nc(-c2ccccc2)cs1
activity, negative = inhibition [1]: 9.7% | Potency [2]: > 20.6 µM

COc1ccc(CCn2c(C)cc3c(c2=O)C(c2ccc4c(c2)OCO4)C(C#N)=C(N)O3)cc1OC (stereo not drawn)
activity, negative = inhibition [1]: -21.6% | Potency [2]: > 20.6 µM

Nc1c2c(nc3ccccc13)N(c1ccccc1)CC2
activity, negative = inhibition [1]: 9.15% | Potency [2]: > 20.6 µM

Cn1c(NCC(O)c2ccccc2)nc2c1c(=O)n(Cc1ccc(Cl)cc1)c(=O)n2C (stereo not drawn)
activity, negative = inhibition [1]: -24.9% | Potency [2]: > 20.6 µM

CCOC(=O)c1c(C)n(C)c2ccc(O)c(CN3CCCCC3)c12
activity, negative = inhibition [1]: 18.3% | Potency [2]: > 20.6 µM

N#Cc1nc(-c2ccc(Cl)cc2)oc1N1CCCCC1
activity, negative = inhibition [1]: 2.4% | Potency [2]: > 20.6 µM

COc1ccc(Nc2cc(C)nc(-n3nc(C)cc3C)n2)cc1
activity, negative = inhibition [1]: -13% | Potency [2]: > 20.6 µM

CCC(=O)Oc1ccc(/C(CC)=C(\CC)c2ccc(OC(=O)CC)cc2)cc1
activity, negative = inhibition [1]: -21.2% | Potency [2]: > 20.6 µM

CCN(CC)c1ccc(-c2nn3c(-c4cccnc4)nnc3s2)cc1
activity, negative = inhibition [1]: -29.8% | Potency [2]: > 20.6 µM

CCN1CCc2c(C#N)c(N3CCCCC3)nc(NCc3ccccc3)c2C1
activity, negative = inhibition [1]: 5.55% | Potency [2]: > 20.6 µM

N#CCSc1nc2c(c(=O)n1Cc1ccco1)C1(CCCC1)Cc1ccccc1-2
activity, negative = inhibition [1]: -1.5% | Potency [2]: > 20.6 µM

O=c1c2sc3nc(N4CCOCC4)c4c(c3c2ncn1Cc1ccco1)CCCC4
activity, negative = inhibition [1]: -14.9% | Potency [2]: > 20.6 µM

COC(=O)c1cccc(Nc2cc(C)nc(-c3ccccc3O)n2)c1
activity, negative = inhibition [1]: -15.1% | Potency [2]: > 20.6 µM

CSc1nc2[nH]c3c(c2c2ncnn12)CCCC3
activity, negative = inhibition [1]: -26.5% | Potency [2]: > 20.6 µM

COc1ccc(C(=O)CCN2CCCCCC2)cc1
activity, negative = inhibition [1]: -28.1% | Potency [2]: > 20.6 µM

Cc1nc(SCC(=O)c2ccccc2)c(C#N)c(-c2ccco2)c1C(=O)NCc1ccco1
activity, negative = inhibition [1]: -21.3% | Potency [2]: > 20.6 µM

N#CC1=C(N)NC(SCc2ccc(F)cc2)=C(C#N)C12CCCCC2
activity, negative = inhibition [1]: -24.1% | Potency [2]: > 20.6 µM

C=CCN1CCc2c(cc(O)c(O)c2Br)[C@H](c2ccccc2)C1
activity, negative = inhibition [1]: 7.2% [at 38 µM] | Potency [2]: > 46 µM | Potency [3]: inactive | Potency [4]: inactive | Potency [5]: inactive | outcome [6]: inactive | outcome [7]: inactive | outcome [8]: inactive
